Assay [1] is described as follows: ATG_TAL_CIS: Attagene CIS-FACTORIAL HepG2 Assay for human TAL Basal Promoter (AID 2282966).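 Further: background control endpoint measuring basal TAL promoter reporter mRNA not a specific factor.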 The conditions noted are these: HepG2 Attagene cis-factorial TAL promoter reporter; actives raise or lower the signal. In short, it runs like this: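 HepG2 cells were transiently transfected with promoter-driven multiplexed reporter units and dosed for 24 h. Reporter mRNA was measured by RT-PCR with capillary electrophoresis fluorescence; bidirectional fits used DMSO as baseline, serving as a background control.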

Assay [2] is described as follows: ATG_TGFb_CIS: Attagene CIS-FACTORIAL HepG2 Assay for human Transforming Growth Factor (TGF) (AID 2282967). The conditions noted are these: HepG2 Attagene CIS TGFb reporter, mRNA transcription; actives raise or lower the signal. In a few lines: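 Transcript-level reporter readout: HepG2 transfectants, 24 h exposure, RNA to cDNA, reporter-specific PCR, fluorescent primer extension, capillary sizing against ROX standards. Gain- or loss-of-signal relative to DMSO.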

Assay [3] in a line: ATG_VDRE_CIS: Attagene CIS-FACTORIAL HepG2 Assay for human Vitamin D Receptor Element (VDRE) (AID 2282968). To be noted: HepG2 VDRE cis-reporter transcription, actives raise or lower the signal. In short, it runs like this:
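Cell-based multiplexed reporter format in human liver HepG2 cells, 24 h post-dose. Fluorescence from capillary electrophoresis of reporter cDNA gives the signal, with DMSO as negative control and baseline.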

The target in assay [4] is X-box-binding protein 1 (Homo sapiens) (UniProt P17861). Briefly: ATG_Xbp1_CIS: Attagene CIS-FACTORIAL HepG2 Assay for human X-box Binding Protein 1 (XBP1) (AID 2282972). To be noted: HepG2 XBP1 cis-element reporter, Attagene multiplex; actives raise or lower the signal. In short, it runs like this:
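Fluorescence-labelled cDNA fragments from reporter transcripts, separated by capillary electrophoresis, give the signal. Source: HepG2 cells transfected with promoter-driven reporter units, harvested 24 h post-dose. DMSO served as reference for bidirectional curve fitting.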

The target of assay [5] is Glucocorticoid receptor (Homo sapiens) (UniProt P04150). The experiment in a line: ATG_GR_TRANS: Attagene TRANS-FACTORIAL HepG2 Assay for human Glucocorticoid Receptor (GR) (AID 2282978; active means hit-call score of the fitted dose curve at least 0.9, where 1 is the maximum;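 further: activators score as hits since higher reporter transcript over DMSO is fitted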). To be noted: HepG2 Attagene TRANS GR reporter, mRNA transcription. In short, it runs like this:
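Transient MRTU transfection of HepG2 (GAL4-UAS reporters, exogenous NR-GAL4 chimeras), 24 h dosing. Readout: reporter transcript via RT-PCR + capillary electrophoresis fluorescence. Positive direction vs DMSO baseline.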

Assay [6] concerns the target Oxysterols receptor LXR-alpha (Homo sapiens) (UniProt Q13133). Briefly: ATG_LXRa_TRANS: Attagene TRANS-FACTORIAL HepG2 Assay for human Liver X Receptor alpha (LXRa) (AID 2282980; active means hit-call score of the fitted dose curve at least 0.9, where 1 is the maximum). The conditions noted are these: HepG2 Attagene TRANS reporter, LXRa transactivation. In a few lines:
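HepG2 cells were transiently transfected with multiplexed reporter units driven by chimeric LXRa–GAL4 fusion proteins, then dosed for 24 h. Reporter mRNA was quantified by RT-PCR, fluorescent labelling and capillary electrophoresis; gain of signal fitted against DMSO baseline.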

A short description of assay [7]: ATG_M_06_TRANS: Attagene TRANS-FACTORIAL HepG2 Assay for M06 Transcription Factor (Internal Marker) (AID 2282983; active means hit-call score of the fitted dose curve at least 0.9, where 1 is the maximum). To be noted: HepG2 Attagene TRANS M06 internal marker reporter. In short, it runs like this: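 HepG2 cells transiently transfected with multiplexed GAL4-UAS reporter transcription units; after 24 h compound exposure, reporter mRNA measured by RT-PCR, FAM-labelled primer extension, HpaI digestion and capillary electrophoresis. Gain-of-signal fitted versus DMSO baseline; background control readout.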

For assay [8], the target named is Transcriptional activator Myb (Homo sapiens) (UniProt P10242). The experiment in a line: ATG_Myb_CIS: Attagene CIS-FACTORIAL HepG2 Assay for human Myeloblastosis (Myb) Proto-Oncogene Transcription Factor (AID 2282986). To be noted: HepG2 Attagene CIS-FACTORIAL Myb reporter transcription; actives raise or lower the signal. In short, it runs like this:
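HepG2, transient MRTU transfection (cis-element promoters, endogenous TF activity), 24 h compound exposure. Readout: reporter mRNA via RT-PCR, 6-FAM labeling, HpaI digest, capillary electrophoresis. Gain/loss fit vs DMSO.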

In assay [9] the target is Nuclear respiratory factor 1 (Homo sapiens) (UniProt Q16656). The experiment in a line: ATG_NRF1_CIS: Attagene CIS-FACTORIAL HepG2 Assay for human Nuclear Respiratory Factor 1 (NRF1) Orphan Gene (AID 2282987). The conditions noted are these: HepG2 NRF1 cis-element reporter, Attagene multiplex; actives raise or lower the signal. In short, it runs like this: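 Endogenous NRF1-driven reporter transcription measured in transiently transfected human HepG2 liver cells. Readout: reporter mRNA by RT-PCR and capillary electrophoresis with fluorescence detection, 24 h post-dosing. Gain or loss of signal fitted relative to DMSO baseline.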

Assay [10] is described as follows: ATG_NFI_CIS: Attagene CIS-FACTORIAL HepG2 Assay for human Nuclear Factor I (NFI) (AID 2282989). The conditions noted are these: HepG2 cis-regulatory reporter, NFI response element transcription; actives raise or lower the signal. In a few lines:
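After transient transfection of HepG2 with cis-promoter reporter constructs and 24 h dosing, RNA is reverse-transcribed, amplified, 6-FAM end-labelled and HpaI-digested before capillary analysis. Bidirectional curve fitting against DMSO.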

Assay [11] concerns the target Estrogen-related receptor gamma (Homo sapiens) (UniProt P62508). The experiment in a line: ATG_ERRg_TRANS: Attagene TRANS-FACTORIAL HepG2 Assay for human Estrogen-Related Receptor gamma (ERRg) (AID 2282977; active means hit-call score of the fitted dose curve at least 0.9, where 1 is the maximum;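 further: hits increase reporter signal over DMSO so potencies reflect activators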). The conditions noted are these: HepG2 Attagene TRANS reporter, ERRg transactivation. In a few lines:
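Transient HepG2 transfectants, 24 h compound exposure, GAL4-UAS reporter mRNA by RT-PCR/6-FAM labelling/capillary electrophoresis; positive direction vs DMSO.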

A short description of assay [12]: ATG_M_32_TRANS: Attagene TRANS-FACTORIAL HepG2 Assay for M32 Transcription Factor (Internal Marker) (AID 2282984; active means hit-call score of the fitted dose curve at least 0.9, where 1 is the maximum). The conditions noted are these: HepG2 Attagene TRANS M32 internal marker reporter. In short, it runs like this: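 Capillary electrophoresis of 6-FAM-labelled reporter fragments gives the signal; data fitted for gain over DMSO negative control. Source: HepG2 cells bearing transient multiple reporter transcription units, 24 h exposure.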

For assay [13], the target named is Myc proto-oncogene protein (Homo sapiens) (UniProt P01106). The experiment in a line: ATG_Myc_CIS: Attagene CIS-FACTORIAL HepG2 Assay for human Myelocytomatosis (Myc) Proto-Oncogene Transcription Factor (AID 2282990). The conditions noted are these: HepG2, Attagene cis-reporter transcription factor activity; actives raise or lower the signal. In a few lines:
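Fluorescence intensity of reporter-specific cDNA fragments, separated by capillary electrophoresis, gives the signal. Transfected HepG2 cells carrying cis-promoter reporter constructs are incubated with compound for 24 h; DMSO serves as baseline.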

Assay [14] addresses Steroid hormone receptor ERR1 (Homo sapiens) (UniProt P11474). The experiment in a line: ATG_ERRa_TRANS: Attagene TRANS-FACTORIAL HepG2 Assay for human Estrogen-Related Receptor alpha (ERRa) (AID 2282971; active means hit-call score of the fitted dose curve at least 0.9, where 1 is the maximum). The conditions noted are these: HepG2 Attagene TRANS reporter, ERRa transactivation. In a few lines: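 HepG2 cells transiently transfected with multiplexed GAL4-UAS reporter units reading chimeric ERRa-Gal4 activity; 24 h compound exposure. Reporter mRNA measured by RT-PCR, 6-FAM labelling, HpaI digest and capillary electrophoresis; gain of signal fitted versus DMSO baseline.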

Assay [15] is described as follows: ATG_GAL4_TRANS: Attagene TRANS-FACTORIAL HepG2 Assay for GAL4 (Internal Marker) (AID 2282976; active means hit-call score of the fitted dose curve at least 0.9, where 1 is the maximum). To be noted: HepG2 Attagene TRANS GAL4 internal marker reporter. In short, it runs like this:
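HepG2 cells transiently transfected with multiplexed GAL4-UAS reporter constructs were dosed for 24 h. Reporter mRNA was measured by RT-PCR, 6-FAM primer extension, HpaI digestion and capillary electrophoresis, and gain of signal was fitted relative to DMSO.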

In assay [16] the target is Bile acid receptor (Homo sapiens) (UniProt Q96RI1). Briefly: ATG_FXR_TRANS: Attagene TRANS-FACTORIAL HepG2 Assay for Farnesoid X Receptor (FXR) (AID 2282979; active means hit-call score of the fitted dose curve at least 0.9, where 1 is the maximum;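 further: hits raise reporter mRNA above DMSO so AC50 marks FXR activation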). To be noted: HepG2 Attagene TRANS FXR-GAL4 reporter transcription. In short, it runs like this: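 HepG2 cells transiently transfected with reporter constructs in which a chimeric FXR-GAL4 protein drives a GAL4-UAS reporter; 24 h compound exposure. Reporter mRNA measured by RT-PCR, FAM labelling, HpaI digestion and capillary electrophoresis; gain-of-signal versus DMSO.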

For assay [17], the target named is Oxysterols receptor LXR-beta (Homo sapiens) (UniProt P55055). The experiment in a line: ATG_LXRb_TRANS: Attagene TRANS-FACTORIAL HepG2 Assay for human Liver X Receptor beta (LXRb) (AID 2282981; active means hit-call score of the fitted dose curve at least 0.9, where 1 is the maximum). To be noted: HepG2 Attagene TRANS GAL4-LXRb reporter, mRNA. In short, it runs like this: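 Gain-of-signal mRNA reporter endpoint, DMSO as negative control. Transiently transfected HepG2 cells carrying the NR-Gal4 chimera and GAL4-UAS reporter units were treated 24 h; transcripts quantified by RT-PCR and capillary electrophoresis fluorescence.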

Inconclusive results are not listed. Active and inactive are the calls of the source. How the source made its calls, unless noted: active means hit-call score of the fitted dose curve at least 0.9, where 1 is the maximum; inactive means score below 0.9.

X-box-binding protein 1 (Homo sapiens), sequence (P17861 whole entry, looked up, the tested form may be a part): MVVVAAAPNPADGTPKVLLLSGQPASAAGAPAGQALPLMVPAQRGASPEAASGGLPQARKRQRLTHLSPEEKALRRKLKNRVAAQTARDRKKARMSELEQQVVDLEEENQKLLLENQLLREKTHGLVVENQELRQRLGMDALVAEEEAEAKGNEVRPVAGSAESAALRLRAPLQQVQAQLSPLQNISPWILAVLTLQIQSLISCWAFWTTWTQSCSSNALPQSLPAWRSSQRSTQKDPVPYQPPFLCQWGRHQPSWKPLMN
Oxysterols receptor LXR-alpha (Homo sapiens), sequence (Q13133 whole entry, looked up, the tested form may be a part): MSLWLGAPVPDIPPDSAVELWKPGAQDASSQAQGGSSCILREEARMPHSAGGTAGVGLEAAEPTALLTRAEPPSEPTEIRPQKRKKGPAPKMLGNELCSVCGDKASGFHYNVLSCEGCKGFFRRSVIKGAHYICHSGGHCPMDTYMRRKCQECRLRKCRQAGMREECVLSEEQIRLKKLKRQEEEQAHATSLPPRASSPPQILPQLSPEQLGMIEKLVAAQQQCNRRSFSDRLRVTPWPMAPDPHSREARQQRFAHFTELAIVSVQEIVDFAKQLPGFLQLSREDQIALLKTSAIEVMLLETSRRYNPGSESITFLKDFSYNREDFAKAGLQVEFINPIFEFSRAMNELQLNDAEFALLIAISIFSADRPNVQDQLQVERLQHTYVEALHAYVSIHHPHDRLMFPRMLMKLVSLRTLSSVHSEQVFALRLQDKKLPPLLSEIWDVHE
Nuclear respiratory factor 1 (Homo sapiens), sequence (Q16656 whole entry, looked up): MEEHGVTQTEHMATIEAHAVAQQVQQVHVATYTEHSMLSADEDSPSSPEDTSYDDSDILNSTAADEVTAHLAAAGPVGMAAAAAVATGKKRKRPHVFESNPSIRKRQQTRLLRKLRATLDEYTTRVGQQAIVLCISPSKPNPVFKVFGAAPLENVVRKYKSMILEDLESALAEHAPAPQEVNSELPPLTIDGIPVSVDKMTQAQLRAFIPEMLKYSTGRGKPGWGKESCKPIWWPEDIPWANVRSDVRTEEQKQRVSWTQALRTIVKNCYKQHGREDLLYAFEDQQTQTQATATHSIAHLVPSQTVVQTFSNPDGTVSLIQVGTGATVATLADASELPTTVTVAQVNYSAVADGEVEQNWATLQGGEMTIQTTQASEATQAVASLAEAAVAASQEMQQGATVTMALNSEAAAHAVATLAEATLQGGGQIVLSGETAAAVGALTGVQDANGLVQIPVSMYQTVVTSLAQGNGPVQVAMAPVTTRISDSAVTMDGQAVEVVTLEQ
Transcriptional activator Myb (Homo sapiens), sequence (P10242 whole entry, looked up): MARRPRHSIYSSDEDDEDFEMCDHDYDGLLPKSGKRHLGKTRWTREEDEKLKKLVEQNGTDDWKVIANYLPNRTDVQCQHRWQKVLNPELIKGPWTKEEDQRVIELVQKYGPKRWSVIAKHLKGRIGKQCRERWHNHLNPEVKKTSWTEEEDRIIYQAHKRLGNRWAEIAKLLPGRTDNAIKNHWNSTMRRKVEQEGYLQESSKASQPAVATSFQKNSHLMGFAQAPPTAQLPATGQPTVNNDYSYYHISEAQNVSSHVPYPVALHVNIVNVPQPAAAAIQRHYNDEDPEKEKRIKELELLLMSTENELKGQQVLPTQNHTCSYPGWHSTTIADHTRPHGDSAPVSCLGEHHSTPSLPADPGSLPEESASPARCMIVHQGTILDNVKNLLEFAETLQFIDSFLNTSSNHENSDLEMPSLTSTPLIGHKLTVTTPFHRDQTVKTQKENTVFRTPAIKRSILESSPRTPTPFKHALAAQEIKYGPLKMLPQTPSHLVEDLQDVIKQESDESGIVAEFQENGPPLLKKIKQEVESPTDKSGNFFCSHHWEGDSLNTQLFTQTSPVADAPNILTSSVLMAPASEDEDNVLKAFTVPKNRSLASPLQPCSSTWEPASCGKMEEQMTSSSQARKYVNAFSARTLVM
Bile acid receptor (Homo sapiens), sequence (Q96RI1 whole entry, looked up, the tested form may be a part): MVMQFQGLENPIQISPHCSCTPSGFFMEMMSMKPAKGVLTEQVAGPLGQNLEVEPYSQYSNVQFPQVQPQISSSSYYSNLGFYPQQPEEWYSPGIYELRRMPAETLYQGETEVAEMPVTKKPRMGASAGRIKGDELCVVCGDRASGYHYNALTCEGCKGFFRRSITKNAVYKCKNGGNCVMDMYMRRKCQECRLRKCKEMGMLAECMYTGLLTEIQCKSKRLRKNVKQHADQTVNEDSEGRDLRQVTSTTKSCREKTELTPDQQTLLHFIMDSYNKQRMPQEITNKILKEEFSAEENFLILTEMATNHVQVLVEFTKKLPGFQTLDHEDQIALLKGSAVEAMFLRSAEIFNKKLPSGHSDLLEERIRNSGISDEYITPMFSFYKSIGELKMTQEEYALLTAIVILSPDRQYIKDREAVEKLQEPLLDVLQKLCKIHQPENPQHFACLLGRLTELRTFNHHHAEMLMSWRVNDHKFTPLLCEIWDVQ
Glucocorticoid receptor (Homo sapiens), sequence (P04150 whole entry, looked up, the tested form may be a part): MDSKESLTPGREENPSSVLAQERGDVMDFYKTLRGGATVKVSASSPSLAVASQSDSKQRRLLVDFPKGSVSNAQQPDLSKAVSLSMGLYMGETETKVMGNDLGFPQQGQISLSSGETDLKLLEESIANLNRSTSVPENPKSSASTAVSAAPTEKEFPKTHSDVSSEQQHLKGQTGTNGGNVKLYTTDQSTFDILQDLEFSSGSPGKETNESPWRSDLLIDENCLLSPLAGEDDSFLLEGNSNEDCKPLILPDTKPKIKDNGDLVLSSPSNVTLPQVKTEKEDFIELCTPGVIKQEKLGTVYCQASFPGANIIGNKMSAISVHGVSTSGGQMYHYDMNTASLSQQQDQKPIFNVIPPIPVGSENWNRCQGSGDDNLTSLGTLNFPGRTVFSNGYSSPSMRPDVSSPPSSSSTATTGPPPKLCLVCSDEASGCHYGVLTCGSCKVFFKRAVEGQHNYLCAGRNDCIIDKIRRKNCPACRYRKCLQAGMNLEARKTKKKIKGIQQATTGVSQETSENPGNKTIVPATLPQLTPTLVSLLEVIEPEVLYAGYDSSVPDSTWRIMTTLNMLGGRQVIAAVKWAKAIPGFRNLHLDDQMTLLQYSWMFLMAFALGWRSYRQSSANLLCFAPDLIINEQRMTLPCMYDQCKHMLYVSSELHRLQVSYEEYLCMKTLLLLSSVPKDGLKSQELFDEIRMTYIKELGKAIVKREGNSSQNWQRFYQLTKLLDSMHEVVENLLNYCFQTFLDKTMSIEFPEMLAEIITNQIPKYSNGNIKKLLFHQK
Myc proto-oncogene protein (Homo sapiens), sequence (P01106 whole entry, looked up, the tested form may be a part): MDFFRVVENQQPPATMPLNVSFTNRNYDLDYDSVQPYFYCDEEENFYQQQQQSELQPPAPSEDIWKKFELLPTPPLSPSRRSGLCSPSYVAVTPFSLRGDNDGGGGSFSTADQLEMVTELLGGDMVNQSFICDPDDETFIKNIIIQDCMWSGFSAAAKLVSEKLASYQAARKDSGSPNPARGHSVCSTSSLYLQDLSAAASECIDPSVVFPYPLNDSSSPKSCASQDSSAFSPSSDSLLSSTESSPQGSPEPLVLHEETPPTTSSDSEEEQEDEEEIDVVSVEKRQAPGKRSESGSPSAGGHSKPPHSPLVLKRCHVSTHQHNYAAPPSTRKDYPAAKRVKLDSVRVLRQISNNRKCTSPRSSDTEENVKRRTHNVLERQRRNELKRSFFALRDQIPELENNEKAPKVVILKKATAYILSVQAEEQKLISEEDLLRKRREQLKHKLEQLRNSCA
Estrogen-related receptor gamma (Homo sapiens), sequence (P62508 whole entry, looked up, the tested form may be a part): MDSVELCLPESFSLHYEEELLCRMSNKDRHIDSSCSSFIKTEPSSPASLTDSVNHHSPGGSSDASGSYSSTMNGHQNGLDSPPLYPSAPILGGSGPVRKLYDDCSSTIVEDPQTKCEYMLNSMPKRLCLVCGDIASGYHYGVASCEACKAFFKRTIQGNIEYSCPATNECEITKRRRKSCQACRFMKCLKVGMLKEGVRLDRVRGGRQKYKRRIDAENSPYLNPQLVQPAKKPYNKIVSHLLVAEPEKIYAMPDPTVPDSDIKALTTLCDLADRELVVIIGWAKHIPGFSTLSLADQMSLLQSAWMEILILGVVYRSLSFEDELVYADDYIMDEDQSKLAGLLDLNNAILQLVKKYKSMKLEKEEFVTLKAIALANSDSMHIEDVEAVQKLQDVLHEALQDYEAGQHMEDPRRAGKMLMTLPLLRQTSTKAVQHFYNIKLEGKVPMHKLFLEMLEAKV
Oxysterols receptor LXR-beta (Homo sapiens), sequence (P55055 whole entry, looked up, the tested form may be a part): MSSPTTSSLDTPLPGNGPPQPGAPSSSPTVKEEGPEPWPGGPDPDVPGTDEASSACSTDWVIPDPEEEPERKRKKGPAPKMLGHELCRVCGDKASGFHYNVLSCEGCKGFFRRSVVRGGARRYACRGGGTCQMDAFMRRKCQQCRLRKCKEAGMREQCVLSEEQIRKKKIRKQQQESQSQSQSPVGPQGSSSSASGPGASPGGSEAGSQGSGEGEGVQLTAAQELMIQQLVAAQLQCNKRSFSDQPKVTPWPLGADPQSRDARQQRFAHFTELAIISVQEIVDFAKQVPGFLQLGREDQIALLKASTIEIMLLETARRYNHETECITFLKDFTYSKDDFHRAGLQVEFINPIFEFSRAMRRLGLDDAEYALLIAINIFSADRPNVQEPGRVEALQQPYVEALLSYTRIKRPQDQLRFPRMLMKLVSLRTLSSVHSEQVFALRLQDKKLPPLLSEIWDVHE
Steroid hormone receptor ERR1 (Homo sapiens), sequence (P11474 whole entry, looked up, the tested form may be a part): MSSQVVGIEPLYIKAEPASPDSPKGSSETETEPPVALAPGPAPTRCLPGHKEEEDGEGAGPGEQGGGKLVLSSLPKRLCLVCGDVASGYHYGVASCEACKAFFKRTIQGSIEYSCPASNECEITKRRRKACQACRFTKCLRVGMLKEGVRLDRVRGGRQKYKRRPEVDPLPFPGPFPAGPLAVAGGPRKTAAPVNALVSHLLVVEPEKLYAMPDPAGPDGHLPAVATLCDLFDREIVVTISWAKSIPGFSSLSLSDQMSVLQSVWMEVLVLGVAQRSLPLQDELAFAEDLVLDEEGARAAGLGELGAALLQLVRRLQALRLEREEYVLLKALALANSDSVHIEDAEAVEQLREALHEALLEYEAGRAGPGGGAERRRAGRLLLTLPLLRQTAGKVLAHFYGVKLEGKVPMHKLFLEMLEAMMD

With `CCCCCCc1ccc(O)cc1O`, the outcome in [1], in assay [2], in assay [5], in [6], in assay [7] and in assay [8] was inactive. Also, the outcome in [9] and in assay [10] was inactive. For the same molecule, the AC50 in assay [3] is 38.7 µM (active); in assay [4] it was 55.3 µM (active).
For the molecule `On1ccccc1=S`, the call in [1], in assay [2], in assay [3], in assay [4], in assay [11] and in [7] was inactive. The result in assay [12], in assay [9], in assay [10] and in assay [13] was inactive.
As to `CC(C)=CCC/C(C)=C/CO`, the outcome in assay [1], in assay [2], in assay [3], in assay [4], in [5] and in assay [7] was inactive. Moreover, the call in [8], in [9] and in [10] was inactive.
For `CCCCC(CC)COC(=O)c1ccc(C(=O)OCC(CC)CCCC)cc1` (stereo not given), the call in assay [1], in assay [2], in [14], in assay [4], in assay [15] and in assay [16] was inactive. The molecule was called inactive in assay [6], in assay [7], in assay [9] and in assay [10].
As for `CC(C)CCCCCCOC(=O)c1ccc(C(=O)OCCCCCCC(C)C)c(C(=O)OCCCCCCC(C)C)c1`, the outcome in [1], in assay [2], in assay [3], in assay [4], in [15] and in assay [7] was inactive. Moreover, the outcome in assay [8], in assay [9], in assay [10] and in assay [13] was inactive.
Regarding `O=C1CCCCCN1`, the result in assay [1], in assay [2], in [3], in assay [4], in assay [11] and in assay [16] was inactive. Moreover, the molecule was called inactive in assay [6], in assay [17], in assay [7], in [9] and in assay [10].

These data come from PubChem BioAssay (EPA / NIEHS).
